Consider ten molecules from PubChem BioAssay AID651660 (Broad Institute, 2012).

The whole screen tested about 1,900 compounds, of which about 15 (0.8%) were called active. This excerpt belongs to a sample that is enriched for actives. Unmarked numbers belong to inactive results.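 Rule for the calls: active = every replicate shows at least 50% inhibition; inconclusive = mean inhibition at least 50% but some replicate below; inactive = the rest.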

Chain of DNA repair protein RAD52 homolog (Homo sapiens) (P43351 whole entry, looked up): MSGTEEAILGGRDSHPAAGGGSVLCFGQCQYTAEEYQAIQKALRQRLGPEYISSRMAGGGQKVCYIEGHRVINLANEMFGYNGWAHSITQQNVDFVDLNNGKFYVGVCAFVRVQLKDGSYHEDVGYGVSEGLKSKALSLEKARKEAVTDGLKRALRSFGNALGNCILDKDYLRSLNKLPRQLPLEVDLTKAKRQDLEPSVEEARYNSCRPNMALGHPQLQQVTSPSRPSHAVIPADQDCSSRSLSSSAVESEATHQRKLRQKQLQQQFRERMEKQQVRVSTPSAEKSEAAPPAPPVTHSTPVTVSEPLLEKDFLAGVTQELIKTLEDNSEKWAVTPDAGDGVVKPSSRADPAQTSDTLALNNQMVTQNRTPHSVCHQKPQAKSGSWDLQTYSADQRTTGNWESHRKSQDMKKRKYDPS

This assay concerns the target DNA repair protein RAD52 homolog (Homo sapiens) (UniProt P43351). The experiment in a line: RAD52 ssDNA annealing inhibitors, primary screen, biochemical, FRET, single point (AID 651660).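 Note: 0% = median of neutral control wells and 100% = median of positive control wells.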 The following applies: Recombinant RAD52 ssDNA annealing, FRET fluorescence, 30 min; at 18.7 µM; active compounds read high.
As for `COc1cc2c3cc1Oc1cc(ccc1O)C[C@@H]1c4c(cc(OC)c(O)c4Oc4ccc(cc4)C[C@H]3N(C)CC2)CCN1C`, the inhibition is 77.6% (active).
With `C[N+]1(C)CCOC(O)(c2ccc(-c3ccc(C4(O)C[N+](C)(C)CCO4)cc3)cc2)C1` (stereo not given), the inhibition was 61.8% (active).
Consider `CC(C)(C)C(O)C(Oc1ccc(Cl)cc1)n1cncn1` (stereo not given), for which the inhibition was -119%.
Consider `c1cnc2c(c1)ccc1ncccc12`, for which the inhibition is -3.46%.
On to `CCC1(c2ccccc2)C(=O)N(COC)C(=O)N(COC)C1=O`, for which the inhibition is -5.47%.
Turning to `O=C1NCCN2CCCC12` (stereo not given), the inhibition was -1.15%.
For `C=C1[C@@H](C)[C@H]2[C@H](Cc3ccccc3)NC(=O)[C@]23OC(=O)/C=C/[C@H](O)CCC[C@@H](C)C/C=C/[C@H]3[C@@H]1O`, the inhibition was -0.777%.
Next, `CN1C(=O)N(C)C(=O)C2(Cc3ccccc3N3CCOCC32)C1=O` (stereo not given): -0.534%; `NCCc1c[nH]c2ccc(F)cc12`: 0.119%; `CCNC(=S)N(C)CCc1cc2c(c(OC)c1C=C1C(=O)N(C)C(=O)N(C)C1=O)OCO2`: -15%.
